Compounds without any hit were thinned out: in the full panel of roughly 83,000, 20% have a hit.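 A percent growth of 40 corresponds to 60% growth inhibition; 0 means no net growth; -100 means all cells died. Active threshold: below 10.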 A number with no mark means an inactive call. Activity calls are given as the source filed them.
Each compound was assayed on MOLT-4 leukemia (assay: NCI-60 one-dose screen, 48 h (100 = growth as untreated, 0 = no growth, -100 = all killed)). Conditions: 10 µM unless noted.
Experimental: Growth inhibition of the MOLT-4 human tumor cell line is measured as a screen for anti-cancer activity. Cells are grown in 96 well plates and exposed to the test compound for 48 hours. Compounds are tested at a single concentration, which is 10^-5 M for most compounds. The reported endpoint is percent growth (GI% or GIPRCNT), where numbers from 0 - 100% represent growth inhibition, and numbers from -100% - 0 represent cell death. For example, a value of 40 represents 60% growth inhibition. A value of 0 means no net growth occurred over the course of the experiment. A value of -40 indicates 40% of cells at the beginning of the experiment died by the end of the experiment. A value of -100 means all cells are dead at the end of the experiment.
NCI-60 Human Tumor Cell Lines Screen was performed using the standard one-dose NCI protocol, which is described in more detail at https://dtp.cancer.gov/discovery_development/nci-60/default.htm.
Compounds with GIPRCNT values below 10 were considered active. Activity score was based on GIPRCNT using the following formula: […]
Score is 0 for GIPRCNT values of 100 or above, 50 for GIPRCNT values of 0, and 100 for GIPRCNT values of -100.

| Compound | growth |
| --- | --- |
| COc1ccc(OC)c(CCn2cncc2-c2c[nH]c3ccccc23)c1 | 75.3% |
| COc1cc2c(c(OC)c1OC)CCC(c1cccc(NC(=O)c3cccc(Br)c3)c1)O2 (stereo not given) | 74.3% |
| O=C(Nc1cccc(C(=O)N2CCc3ccc(Cl)cc32)c1)c1ccco1 | 30.1% |
| COc1cc(/C(C)=C(\c2ccc(Cl)cc2)c2ccc(OCCN3CCCC3)cc2)ccc1F | 32.6% |
| C=C1C(=O)O[C@H]2[C@H]1CC/C(COC(=O)NCc1c[nH]c3ccc(F)cc13)=C\CC[C@@]1(C)O[C@@H]21 | 3.81% (active) |
| C[C@H]1[C@H](C)CC[C@]2(C(=O)Nc3ccc4ncccc4c3)CC[C@]3(C)C(=CC[C@@H]4[C@@]5(C)CCCNC(C)(C)[C@@H]5CC[C@]43C)[C@H]12 | -47.9% (active) |
| Brc1ccc2[nH]cc(-c3cncn3CCc3ccccc3)c2c1 | 48.6% |
| C=C1C(=O)O[C@H]2[C@H]1CC/C(CNS(=O)(=O)c1cccc3ccccc13)=C\CC[C@@]1(C)O[C@@H]21 | 6.51% (active) |
| C=CCn1c(-c2ccc(-c3nc4ccc(C)cc4[nH]3)cc2)n[nH]c1=S | 96.9% |
| C=C1C(=O)O[C@H]2[C@H]1CC/C(C(=O)NCCCCCNC(=O)/C1=C/CC[C@@]3(C)O[C@H]3[C@H]3OC(=O)C(=C)[C@@H]3CC1)=C\CC[C@@]1(C)O[C@@H]21 | 96.2% |
| CCCCC[n+]1ccc(SCC(=O)N(C)c2ccc(Oc3ccccc3)cc2)c2ccccc21 | 82% |
| C#CCNC(=O)[C@]1(C)CC[C@]2(C)CC[C@@H]3C(=CC[C@H]4[C@@]3(C)CC[C@H]3C(C)(C)C(=O)CC[C@]43C)[C@@H]2C1 | 93.1% |
| CCCCCN1C=C/C(=C\C(=O)n2ccc3ccccc32)c2ccccc21 | 90% |
| COc1ccccc1NS(=O)(=O)c1cccc(C(=O)Nc2ccc(Br)cc2)c1 | 26.8% |
| CCN(CC)CC[n+]1cc2cc(OC)c(OC)cc2c2ccc3cc4c(cc3c21)OCO4 | -5.52% (active) |
| NCCCCCCNc1cc(-c2cccc(OC(F)(F)F)c2)nc2ccc(N3CCCC3)cc12 | -20.7% (active) |
| O=S(=O)(NCCNc1nccc(-c2c(-c3cccc(F)c3)nc3sccn23)n1)c1ccccc1 | 16.6% |
| CNC(=O)c1cccc(Cn2nc(C)c(NC(=O)c3ccc(COc4ccc(C(F)(F)F)cc4C)cc3)c2C)n1 | 29.6% |
| CC(=O)Nc1ccc(-c2ccc3c(c2)NC(=O)/C3=C\c2ccc[nH]2)cc1 | 87.3% |
| Nc1n[nH]c2cccc(C#Cc3cccc(C(=O)Nc4cc(CN5CCOCC5)cc(C(F)(F)F)c4)c3)c12 | 23.8% |

| Compound | growth |
| --- | --- |
| O=C(CCN1CCCC1)Nc1ccc2c(NCCCc3ccccc3)c3ccccc3nc2c1 | -18.5% (active) |
| COc1ccc(C(=O)c2cc(C)c(OC)c(C)c2)c(OC)c1NC(C)=O | 38.7% |
| N#C/C(=C\c1ccc([N+](=O)[O-])s1)c1nc2cc(Br)ccc2s1 | -18.8% (active) |
| S=c1cc(S)c2cc(Br)ccc2[nH]1 | 98.7% |
| CCCCCN1C=C/C(=C\C(=O)N2CCCc3ccccc32)c2ccccc21 | 78.5% |
| CC(C)(C)CC(C)(C)n1nnnc1C(NC12CC3CC(CC(C3)C1)C2)c1ccccc1 (stereo not given) | 90% |
| O=C(CSc1nc2sc3c(c2c(=O)n1-c1ccc(Cl)cc1)CCCC3)Nc1nc(-c2cccc(Br)c2)cs1 | 87.1% |
| COc1cc2c(cc1OC)C(=O)/C(=C/c1cc(C)c(O)c(C)c1)S2 | 24.5% |
| COc1ccc(C(=O)c2cc(OC)c(OC)c(OC)c2)cc1O | 15.4% |
| COc1ccccc1/C=C1\Oc2cc(OCCN3CCCC3)ccc2C1=O | 68.7% |
| COc1ccc(C(=O)/C=C/c2cc3ccccc3n3nnnc23)cc1 | 103% |
| Cc1ccc(C(=O)/C(=C\c2ccc([N+](=O)[O-])cc2)S(=O)Cc2ccc(F)cc2)cc1 (stereo not given) | 1.47% (active) |
| O=C(N/N=C/c1cc2ccccc2n2nnnc12)Nc1ccccc1 | 101% |
| CCN(CC)c1ccc(/C=N/NC(=O)CSc2nc3ccccc3c(=O)n2Cc2ccc(S(N)(=O)=O)cc2)c(O)c1 | 11.1% |
| O=S(=O)(NCCNc1nccc(-c2c(-c3cccc(O)c3)nc3occn23)n1)c1cccc(F)c1 | 93% |
| Cc1cnc(C(=O)Nc2nc3ccc(S(=O)(=O)Nc4ccc(C(C)(C)C)cc4)cc3[nH]2)cn1 | 21.5% |
| C=C1C(=O)O[C@H]2[C@H]1CC/C(COC(=O)NCCc1c[nH]c3ccc(OC)cc13)=C\CC[C@@]1(C)O[C@@H]21 | 3.53% (active) |
| Cc1cccc(NC(=O)Nc2ccc(-c3ccc4c(c3)NC(=O)/C4=C\c3ccc[nH]3)cc2)c1 | 53.8% |
| Nc1nc(Nc2ccccc2SSc2ccccc2Nc2nc(N)nc(-c3ccc(C(F)(F)F)cc3)n2)nc(-c2ccc(C(F)(F)F)cc2)n1 | 56.2% |
| c1ccc(-c2cn3c(ccc4ccccc43)n2)cc1 | 57.8% |
